Compound activity (PubChem)
Compounds with a hit are over-represented: about 14% of the library has one in this group of screens.
Pf growth 96h = inhibits malaria parasite growth, 96 h; P. falciparum luciferase reporter growth, 96 h; Potency, µM (highest dose often 28.7 µM), hits mostly inhibitors; 6.9% of 320,000 active
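P. falciparum expressing integrated firefly luciferase grown in erythrocytes (2% hematocrit, 0.05% parasitemia final) with compounds for 96 hours at 37 C, 5% CO2. Growth inhibition read as loss of luminescence after adding luciferase detection reagent.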
Sm TGR inh = inhibitors of Schistosoma mansoni thioredoxin glutathione reductase; Q962Y6; purified TGR, DTNB reduction, TNB absorbance 405 nm; Potency, µM (top dose mostly 114 µM), most hits filed as inhibitors; 3% of 360,000 active; AID 485364; further: nearly all actives have a fitted effect of over 60% in size
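TGR 20 nM + NADPH 100 uM (dispensed conc.), cpd preinc 15 min RT; start with NADPH (500 uM addition) then DTNB (15 mM addition). Kinetic TNB absorbance, 405 nm filter. Four-parameter Hill fit across titration.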
HCMV inh = inhibitors of human cytomegalovirus | HFF cells, HCMV-luciferase reporter, 72 h; hits give low values | activity change, negative = inhibition, % at 57.5 µM | 4.5% of 410,000 active | AID 1259415; in the data active means activity change below about -60%; inconclusive means no clear call, values can overlap the other calls; inactive means above about -39%
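Luciferase read-out from HCMV-luciferase-infected HFFs (MOI 1 PFU/cell) 72 h post infection at 37C; compounds added after 16 h cell attachment; activity normalized between buffer-only basal and Salinomycin (10uM) inhibitor controls.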
FBPA Giardia inh = blocks Giardia fructose-bisphosphate aldolase activity | A8B2U2 | purified Giardia FBPA | Potency, µM (top dose mostly 59.6 µM), hits mostly inhibitors | 0.71% of 290,000 active; further: nearly all actives have a fitted effect of over 55% in size
Target sequence (A8B2U2 whole entry, looked up): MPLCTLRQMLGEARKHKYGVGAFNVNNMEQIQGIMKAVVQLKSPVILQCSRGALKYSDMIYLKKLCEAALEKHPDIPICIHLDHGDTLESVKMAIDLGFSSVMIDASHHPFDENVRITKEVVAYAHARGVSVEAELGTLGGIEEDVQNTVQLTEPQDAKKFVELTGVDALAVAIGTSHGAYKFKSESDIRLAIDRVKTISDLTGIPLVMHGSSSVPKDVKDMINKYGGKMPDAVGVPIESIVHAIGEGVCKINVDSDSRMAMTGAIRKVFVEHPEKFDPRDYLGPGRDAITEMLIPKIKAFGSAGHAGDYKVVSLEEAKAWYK
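Giardia FBPA (40 nM reagent) was preincubated 10 min at RT with compound (up to 57.5 uM final), then substrate plus GAPDH/TPI/NAD/arsenate coupling system with diaphorase/resazurin was added; resorufin fluorescence (525/598 nm) was read after 20 min.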
Pf growth 48h = P. falciparum growth inhibition at 48 hours (one generation) | 5.9% of 310,000 active | Potency, µM (titrated, usually from 28.7 µM), usual class: inhibitors | AID 504832 | P. falciparum luciferase growth in erythrocytes, 48 h
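Parasite viability was followed by luminescence of a genomically integrated firefly luciferase. Cultures held 0.1% parasitemia at 2% hematocrit (final), incubated under 5% CO2 at 37 C.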
A number is an active result; ! = not confirmed by another sample. Unless noted, the call rests on the fitted dose curve; in most records, active means well fitted curve in the direction sought with a large enough effect; inconclusive means small, poorly fitted or top-dose-only effect, or another doubt; inactive means no such curve, though single readings can be large; an effect the other way counts as inactive or inconclusive.

How did O=C(C=Cc1ccccc1)c1cc(Br)ccc1O do in these assays?
HCMV inh: inactive

Results for Cc1ccc(C(c2sc3nc(-c4ccco4)nn3c2O)N2CCCCC2)cc1 (centres undefined) ?
Sm TGR inh: inactive; HCMV inh: inactive

How did Cc1ccc(OCCn2c(C3CC(=O)N(Cc4ccc(F)cc4)C3)nc3ccccc32)c(C)c1 (centres undefined) do in these assays?
Sm TGR inh: inactive; HCMV inh: -91.6

Results for CCCCCn1c(=O)c2c(nc3n2CCN3c2ccc(Br)cc2)n(C)c1=O ?
Sm TGR inh: inactive; HCMV inh: inconclusive

What do the screens show for `O=C(Cn1cnc2ccccc2c1=O)Nc1ccc(S(=O)(=O)N2CCCC2)cc1`?
Pf growth 96h: inactive; Sm TGR inh: inactive; HCMV inh: inactive; FBPA Giardia inh: inactive; Pf growth 48h: inactive

How did Cc1ccc(Cn2nnnc2CN2CCC(O)(c3ccc(F)cc3)CC2)cc1 do in these assays?
Pf growth 96h: inactive; Sm TGR inh: inconclusive; HCMV inh: inactive; FBPA Giardia inh: inactive; Pf growth 48h: 13µM

Results for CCOc1ccc(N(CC(=O)NC2CCCCC2)C(=O)CCCC(=O)Nc2ccccn2)cc1 ?
Pf growth 96h: inconclusive; Sm TGR inh: inactive; HCMV inh: inactive; FBPA Giardia inh: inactive; Pf growth 48h: inactive

Results for CC(NC(=O)c1ccco1)c1ccc(-n2ccnc2)cc1 (centres undefined) ?
Pf growth 96h: inactive; Sm TGR inh: inactive; HCMV inh: inactive; Pf growth 48h: inactive

What do the screens show for `CC(C)Oc1ccc(C(=O)Nc2c3c(nn2-c2ccccc2)CS(=O)(=O)C3)cc1`?
Pf growth 96h: inactive; Sm TGR inh: inactive; HCMV inh: inactive; Pf growth 48h: inconclusive

Results for COc1cc(C2C(C#N)=C(N)Oc3c2ccc2ccccc32)ccc1OCC(=O)Nc1cccc(C)c1 (centres undefined) ?
Pf growth 96h: inactive; Sm TGR inh: inactive; HCMV inh: inactive; FBPA Giardia inh: inconclusive; Pf growth 48h: 11.7µM

Results for Cn1cc(Br)c(NC(=O)/C=C/C(=O)O)n1 ?
Pf growth 96h: inactive; Sm TGR inh: 0.63µM; HCMV inh: inactive; FBPA Giardia inh: inconclusive; Pf growth 48h: inactive

Results for CCC(C)c1ccccc1N1CC(C(=O)Nc2cc(S(=O)(=O)N3CCOCC3)ccc2OC)CC1=O (centres undefined) ?
HCMV inh: inactive

What do the screens show for `N[C@@H](C(=O)N[C@@H]1C(=O)N2C(C(=O)O)=C(Cl)CS[C@H]12)c1ccccc1`?
Pf growth 96h: inconclusive; Sm TGR inh: inactive; HCMV inh: inactive; FBPA Giardia inh: 20µM!; Pf growth 48h: inactive

What do the screens show for `O=C(Nc1ccc(F)cc1Cl)c1ccc2c(=O)n3c(nc2c1)CCCCC3`?
Pf growth 96h: 3.7µM; Sm TGR inh: inactive; HCMV inh: inactive; FBPA Giardia inh: inactive; Pf growth 48h: inactive

How did CCN(C(=O)Cn1c(=O)oc2cc(S(=O)(=O)N3CCOCC3)ccc21)c1ccccc1 do in these assays?
Pf growth 96h: 4.1µM; Sm TGR inh: inactive; HCMV inh: inactive; FBPA Giardia inh: inactive; Pf growth 48h: inconclusive

How did Cc1ccccc1-c1nc(CS(=O)CC(=O)NC2CCCCC2)c(C)o1 (centres undefined) do in these assays?
Pf growth 96h: inactive; Sm TGR inh: 40µM; HCMV inh: inactive; Pf growth 48h: inactive

How did Cc1ccc(-c2nn[nH]n2)o1 do in these assays?
Pf growth 96h: inconclusive; Sm TGR inh: 44.7µM; HCMV inh: inactive; FBPA Giardia inh: inactive; Pf growth 48h: inactive

What do the screens show for `Cc1oc2cc3oc(=O)c(CCC(=O)N4C[C@H]5C[C@@H](C4)c4cccc(=O)n4C5)c(C)c3cc2c1C`?
Pf growth 96h: 2.9µM; Sm TGR inh: inactive; HCMV inh: inactive; FBPA Giardia inh: inactive; Pf growth 48h: inconclusive

Results for CCOC(=O)N1CCCN(/[N+]([O-])=N/Oc2ccc([N+](=O)[O-])cc2[N+](=O)[O-])CC1 ?
FBPA Giardia inh: inactive

How did C=CCN1C=C2C(=O)C(C)(OC(=O)CCC(=O)OC)C(=O)C(Br)=C2C=C1c1ccc(OC)cc1 (centres undefined) do in these assays?
Pf growth 96h: inconclusive; Sm TGR inh: inconclusive; FBPA Giardia inh: inconclusive; Pf growth 48h: 15µM

Results for O=C1NC(=Nc2cccc(Cl)c2)SC1Cc1cccc(Cl)c1Cl (centres undefined) ?
Pf growth 96h: 10µM; Sm TGR inh: inactive; HCMV inh: -78; FBPA Giardia inh: inactive; Pf growth 48h: inactive

Results for O=C(CCNC(=O)c1ccccc1Cl)NCC1COc2ccccc2O1 (centres undefined) ?
Pf growth 96h: inactive; Sm TGR inh: inactive; HCMV inh: inactive; Pf growth 48h: inconclusive
